Assay [1] can be described thus: yeast TOR pathway RPL19A-GFP modulators, primary screen, cell-based, S. cerevisiae, multiplex flow cytometry (AID 1862).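 Note: lower values mimic rapamycin by blocking the RPL19A rise seen in DMSO cells.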 The settings on record: S. cerevisiae RPL19A-GFP strain, flow cytometry fluorescence, 3 h; at 10 µM; stronger effect = lower value. For orientation: A flow cytometer gives signals particle by particle.
Assay [2] can be described thus: modulators of MEP2-GFP levels in yeast, primary screen, S. cerevisiae, multiplex flow cytometry (AID 1867;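 active = GFP response, as percent of the DMSO control, above the screen-wide mean plus 3 SD, about 139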;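 note: median GFP channel fluorescence of barcode-gated MEP2-GFP cells measured by flow cytometry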). The settings on record: S. cerevisiae MEP2-GFP strain, 3 h, at 10 µM, stronger effect = higher value, 100% means same as DMSO wells.
The nature of assay [3]: modulators of CIT2-GFP expression in yeast, primary screen, S. cerevisiae, GFP fusion, multiplex flow cytometry (AID 1870;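 active = percent response above a set limit, the screen-wide mean plus 3 SD, cut at about 130% in these data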;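 note: barcoded CIT2-GFP strain pooled with four other GFP strains with rapamycin as positive control; median GFP fluorescence per well over plate mean of DMSO wells so 100% = DMSO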). The settings on record: 3 h, at 10 µM, stronger effect = higher value.
Assay [4] can be described thus: modulators of LAP4-GFP expression in yeast, primary screen, S. cerevisiae, multiplex flow cytometry (AID 1873;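 active = GFP signal, as percent of the solvent control, above the screen mean plus 3 SD, about 149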). The settings on record: 3 h, at 10 µM, stronger effect = higher value.
A short description of assay [5]: modulators of AGP1-GFP expression in yeast TOR pathway, primary screen, cell-based, multiplex flow cytometry, S. cerevisiae (AID 1887;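 active = GFP signal above the screen-wide mean plus 3 SD, that is over about 124.5% of the solvent control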;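 note: AGP1-GFP fusion strain of S. cerevisiae within a five-strain barcoded multiplex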). The settings on record: 3 h, at 10 µM, stronger effect = higher value.
The nature of assay [6]: inhibitors of CD8+ T cell-vesicle binding, pilot screen, LFA-1/ICAM-1 modulator project, MLPCN validation set, flow cytometry (AID 2523;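 active = response below a set limit, under 55% cells CD8-positive and vesicle-bound, and CD8 cells' 90th-percentile brightness under 279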;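 for vesicle binding response: mean PE anti-B7-1 fluorescence of CD8+ cells relative to row control; 100% = QL9-loaded vesicles with DMSO vehicle in the same plate row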). As to conditions: 2C mouse CD8+ T cells, at 7 µM, stronger effect = lower value; double positive events: measured here: CD8+/vesicle+ event percentage.
Assay [7] concerns the target Integrin beta-1 (Homo sapiens) + Integrin alpha-4 (Homo sapiens) (UniProt P13612+P05556). Kind of assay: inhibition of HUTS-21 binding to VLA-4, pilot screen, VLA-4 allosteric modulator project, U937 cells, HUTS-21 mAb, flow cytometry, validation set (AID 2674;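 active = inhibition above 50%, about 3 SD of the validation set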;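 note: antibody binding induced by the VLA-4 ligand LDV present at three times its Kd; 0% = LDV ligand with antibody and no compound and 100% = antibody without LDV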). As to conditions: HUTS-21 LIBS mAb binding, at 6.7 µM, stronger effect = higher value, binding induced by LDV ligand.
Assay [8] is described as follows: superoxide lowering in aged yeast cells, pilot screen, validation compound set (AID 2706;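 active = superoxide response below 65% of plate, a cut near 3 SD across the whole screen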;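 note: yeast exposed to compound for one week at 30 degrees C before staining; 100% = mean of all compound wells on the same plate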). The settings on record: S. cerevisiae aging, superoxide DHE fluorescence; at 10 µM; stronger effect = lower value.
Assay [9] addresses Beta-adrenergic receptor kinase 1 (Homo sapiens) (UniProt P25098). Briefly: GRK2 binders displacing RNA aptamer, biochemical, validation, human GRK2, bead flow cytometry (AID 488806;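 active = aptamer binding inhibition above 30%, about 3 SD of noise from non-fluorescent compounds; inactive = inhibition at or below 30%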). As to conditions: bead-bound GRK2, FAM-aptamer displacement, at 10 µM, stronger effect = higher value.
The target of assay [10] is Beta-2 adrenergic receptor (Homo sapiens) (UniProt P07550). Briefly: beta2AR agonists driving receptor internalization, pilot screen, cell-based, FAP fluorogen, flow cytometry, validation set (AID 504459;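 active = percent response above 42, roughly 3 SD of non-fluorescent test compounds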;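 note: agonist-driven loss of surface beta2AR via internalization measured by FAP dye flow cytometry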). The settings on record: Am2.2-beta2AR cells, FAP surface receptor flow cytometry; at 10 µM; stronger effect = higher value.
Sequence of Beta-2 adrenergic receptor (Homo sapiens) (P07550 whole entry, looked up): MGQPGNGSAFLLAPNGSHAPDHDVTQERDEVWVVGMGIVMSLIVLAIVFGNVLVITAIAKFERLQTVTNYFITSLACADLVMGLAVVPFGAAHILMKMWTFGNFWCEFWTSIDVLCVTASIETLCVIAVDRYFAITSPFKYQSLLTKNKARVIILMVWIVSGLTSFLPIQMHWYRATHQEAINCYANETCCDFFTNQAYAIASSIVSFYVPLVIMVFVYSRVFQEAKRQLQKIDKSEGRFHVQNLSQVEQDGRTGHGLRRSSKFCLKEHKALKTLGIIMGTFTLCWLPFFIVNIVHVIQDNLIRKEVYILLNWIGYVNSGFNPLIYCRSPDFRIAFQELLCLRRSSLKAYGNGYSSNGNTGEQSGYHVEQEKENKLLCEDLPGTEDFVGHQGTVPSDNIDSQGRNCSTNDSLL
For assay [11], the target named is AP-2 complex subunit beta (Homo sapiens) (UniProt P63010). Kind of assay: inhibitors of arrestin peptide binding to AP2, pilot screen, biochemical, validation set, GST-AP2 beads, flow cytometry (AID 504541;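 active = inhibition above 54%, about 3 SD of non-fluorescent compounds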;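 note: AP2 carries R879A mutation and is captured from E. coli lysate; bead-bound FITC arrestin peptide fluorescence measuring arrestin peptide binding to AP2; 0% = DMSO wells and 100% = excess unlabeled arrestin peptide control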). As to conditions: FITC arrestin peptide, at 10 µM, stronger effect = higher value, AP2 beta2 appendage fragment, R879A mutant.
Sequence of AP-2 complex subunit beta (Homo sapiens) (P63010 whole entry, looked up, the tested form may be a part, one chain of several): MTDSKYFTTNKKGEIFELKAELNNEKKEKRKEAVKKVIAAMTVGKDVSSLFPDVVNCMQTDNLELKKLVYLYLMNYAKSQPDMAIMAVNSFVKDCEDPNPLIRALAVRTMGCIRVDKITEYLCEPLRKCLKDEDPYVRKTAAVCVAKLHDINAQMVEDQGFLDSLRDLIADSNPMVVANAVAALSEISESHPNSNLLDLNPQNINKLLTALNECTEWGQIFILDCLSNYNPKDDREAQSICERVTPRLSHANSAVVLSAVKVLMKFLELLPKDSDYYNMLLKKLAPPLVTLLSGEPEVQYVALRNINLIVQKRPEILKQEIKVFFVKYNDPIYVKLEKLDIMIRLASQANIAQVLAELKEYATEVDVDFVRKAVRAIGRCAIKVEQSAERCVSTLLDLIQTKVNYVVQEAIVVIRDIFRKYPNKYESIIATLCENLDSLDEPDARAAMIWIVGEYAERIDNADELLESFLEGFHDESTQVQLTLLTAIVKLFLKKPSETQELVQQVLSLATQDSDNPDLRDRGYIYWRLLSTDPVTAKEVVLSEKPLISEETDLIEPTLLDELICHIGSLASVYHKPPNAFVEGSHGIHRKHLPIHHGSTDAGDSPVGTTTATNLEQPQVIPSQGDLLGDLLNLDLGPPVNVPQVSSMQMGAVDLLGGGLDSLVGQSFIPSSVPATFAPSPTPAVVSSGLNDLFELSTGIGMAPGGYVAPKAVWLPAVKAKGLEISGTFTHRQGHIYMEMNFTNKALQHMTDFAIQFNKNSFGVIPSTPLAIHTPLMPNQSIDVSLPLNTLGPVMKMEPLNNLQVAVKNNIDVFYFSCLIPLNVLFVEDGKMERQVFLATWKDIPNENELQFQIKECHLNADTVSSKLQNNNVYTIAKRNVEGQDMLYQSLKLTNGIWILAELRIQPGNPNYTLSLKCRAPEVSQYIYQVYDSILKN
Assay [12] in a line: yeast V-ATPase proton transport modulators, S. cerevisiae, pHLuorin, HTS validation (AID 504600; in the data active = response above about 15%;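 note: plate controls were DMSO for no effect and reference compound for full effect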). The settings on record: S. cerevisiae pHLuorin cytosolic pH, at 10 µM, stronger effect = higher value.
The subject of assay [13] is anti-desmoglein-3 scFv antibody binding to human DSG3. Kind of assay: inhibitors of anti-DSG3 scFv binding to DSG3, pilot screen, biochemical, validation compound set, bead-based, flow cytometry (AID 588368;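 active = binding below the plate cutoff, the plate median minus 3 SD, with a reading above zero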;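 note: signal is the median channel fluorescence of bead-bound GFP antibody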). The settings on record: Protein G beads, DSG3-Fc, scFv-GFP binding, at 10 µM, stronger effect = lower value.
A short description of assay [14]: inhibitors of fungal efflux pumps CDR1, CDR2, MDR1, pilot screen, validation compound set, multiplex, phenotypic (AID 588506;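 active = efflux inhibition above 0.42, the validation set average plus 4 SD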;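 note: Nile Red retained in cells so higher fluorescence means more efflux inhibition; 0 = negative control wells and 1 = enniatin B 25 µM full block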). As to conditions: S. cerevisiae pump-expressing triplex, Nile Red efflux flow cytometry; at 10 µM; stronger effect = higher value; the pumps come from Candida albicans.
In assay [15] the target is ATP-binding cassette sub-family B member 6 (Homo sapiens) (UniProt Q9NP58). Kind of assay: ABCB6 transporter inhibitors, pilot screen, K562-ABCB6 cells, flow cytometry, validation set (AID 588550;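 active = inhibition above the screen-wide mean plus 3 SD, about 51%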;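 note: 0% = DMSO wells and 100% = benzethonium chloride 70 µM positive control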). As to conditions: K562-ABCB6 porphyrin accumulation, 1 h, at 10 µM, stronger effect = higher value.
Sequence of ATP-binding cassette sub-family B member 6 (Homo sapiens) (Q9NP58 whole entry, looked up): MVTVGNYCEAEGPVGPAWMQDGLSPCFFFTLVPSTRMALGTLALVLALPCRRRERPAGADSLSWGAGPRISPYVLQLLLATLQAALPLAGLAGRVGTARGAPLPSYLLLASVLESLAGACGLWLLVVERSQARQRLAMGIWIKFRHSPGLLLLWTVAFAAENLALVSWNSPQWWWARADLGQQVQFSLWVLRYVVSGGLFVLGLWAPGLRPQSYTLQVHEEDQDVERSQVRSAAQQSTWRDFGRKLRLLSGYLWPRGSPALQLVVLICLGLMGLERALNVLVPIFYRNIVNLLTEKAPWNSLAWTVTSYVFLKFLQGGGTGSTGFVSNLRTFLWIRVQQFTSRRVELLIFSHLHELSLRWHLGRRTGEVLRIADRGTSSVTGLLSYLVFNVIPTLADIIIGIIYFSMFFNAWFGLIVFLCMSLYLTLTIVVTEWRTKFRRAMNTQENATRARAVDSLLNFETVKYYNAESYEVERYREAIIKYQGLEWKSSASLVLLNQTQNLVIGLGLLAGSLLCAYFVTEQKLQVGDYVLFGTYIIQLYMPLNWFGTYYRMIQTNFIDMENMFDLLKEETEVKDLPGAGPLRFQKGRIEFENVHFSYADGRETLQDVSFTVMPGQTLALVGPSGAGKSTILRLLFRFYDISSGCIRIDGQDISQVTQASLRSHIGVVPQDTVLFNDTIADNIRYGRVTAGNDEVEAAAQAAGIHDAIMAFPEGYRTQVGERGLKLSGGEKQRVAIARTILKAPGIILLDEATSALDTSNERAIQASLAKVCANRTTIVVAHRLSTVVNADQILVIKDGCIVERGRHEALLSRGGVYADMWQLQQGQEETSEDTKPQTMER
Assay [16] can be described thus: promoters of myeloid differentiation in arrested cells, primary screen, cell-based, GFP/MAC1 double positive, flow cytometry, validation set (AID 588685;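 active = differentiation response of at least 50%, scaled between solvent and reference control, from cells with both markers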;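 note: compound exposure lasts four days before antibody staining and flow analysis; 0% = DMSO wells and 100% = 5 µM fulvestrant positive control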). As to conditions: ER-HoxA9 marrow cells, stronger effect = higher value, normalized: vehicle 0, fulvestrant 100.

Inconclusive results are not listed. Activity calls are given as the source filed them. Cut-off read from the data, not from the text of the source, unless noted: active = percent of DMSO control GFP below about 86%; inactive = the rest, inconclusive results apart.

From PubChem BioAssay come the findings set out here.

A word on the inhibition: it is the relative decrease from the control value, in per cent.

Sequence of Beta-adrenergic receptor kinase 1 (Homo sapiens) (P25098 whole entry, looked up): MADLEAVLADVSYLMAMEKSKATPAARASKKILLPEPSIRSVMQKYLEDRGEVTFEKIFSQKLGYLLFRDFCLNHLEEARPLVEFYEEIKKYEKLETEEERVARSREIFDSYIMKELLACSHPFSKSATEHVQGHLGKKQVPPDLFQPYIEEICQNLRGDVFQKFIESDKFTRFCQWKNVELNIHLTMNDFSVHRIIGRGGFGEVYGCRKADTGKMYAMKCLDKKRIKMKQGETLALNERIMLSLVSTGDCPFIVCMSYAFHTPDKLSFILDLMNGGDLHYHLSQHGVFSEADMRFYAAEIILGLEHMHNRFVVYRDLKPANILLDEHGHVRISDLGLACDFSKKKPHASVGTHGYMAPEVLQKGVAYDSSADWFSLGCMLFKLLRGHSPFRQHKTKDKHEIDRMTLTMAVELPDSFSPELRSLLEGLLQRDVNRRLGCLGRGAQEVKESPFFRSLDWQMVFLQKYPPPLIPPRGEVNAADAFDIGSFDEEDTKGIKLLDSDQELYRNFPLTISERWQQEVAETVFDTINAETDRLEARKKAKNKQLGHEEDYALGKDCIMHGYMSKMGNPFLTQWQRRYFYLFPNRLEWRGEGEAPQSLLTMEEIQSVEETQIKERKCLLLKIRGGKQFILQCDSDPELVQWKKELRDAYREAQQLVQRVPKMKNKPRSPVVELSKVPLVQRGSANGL
Sequence of Integrin beta-1 (Homo sapiens) + Integrin alpha-4 (Homo sapiens) (P05556 whole entry, looked up): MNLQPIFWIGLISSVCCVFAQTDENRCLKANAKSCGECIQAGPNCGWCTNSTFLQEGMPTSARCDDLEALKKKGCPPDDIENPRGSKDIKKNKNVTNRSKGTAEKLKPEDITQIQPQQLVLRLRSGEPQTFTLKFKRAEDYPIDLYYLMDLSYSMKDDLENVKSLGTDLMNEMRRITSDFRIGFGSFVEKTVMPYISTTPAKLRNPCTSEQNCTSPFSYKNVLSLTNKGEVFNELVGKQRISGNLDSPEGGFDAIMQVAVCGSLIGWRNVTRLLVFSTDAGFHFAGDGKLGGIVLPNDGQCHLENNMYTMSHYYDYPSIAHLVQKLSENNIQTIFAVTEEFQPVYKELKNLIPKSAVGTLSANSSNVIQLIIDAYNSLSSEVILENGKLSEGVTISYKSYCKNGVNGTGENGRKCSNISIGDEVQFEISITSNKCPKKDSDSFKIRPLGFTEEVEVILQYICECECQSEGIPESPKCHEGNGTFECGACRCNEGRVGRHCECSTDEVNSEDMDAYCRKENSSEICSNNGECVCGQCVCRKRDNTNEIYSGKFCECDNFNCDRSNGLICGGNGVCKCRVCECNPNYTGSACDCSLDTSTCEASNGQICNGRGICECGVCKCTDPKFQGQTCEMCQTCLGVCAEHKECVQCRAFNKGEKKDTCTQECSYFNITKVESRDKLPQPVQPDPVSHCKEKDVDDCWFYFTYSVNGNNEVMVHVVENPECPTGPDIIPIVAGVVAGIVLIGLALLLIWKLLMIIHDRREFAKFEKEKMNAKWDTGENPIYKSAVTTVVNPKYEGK
Sequence of Integrin beta-1 (Homo sapiens) + Integrin alpha-4 (Homo sapiens) (P13612 whole entry, looked up): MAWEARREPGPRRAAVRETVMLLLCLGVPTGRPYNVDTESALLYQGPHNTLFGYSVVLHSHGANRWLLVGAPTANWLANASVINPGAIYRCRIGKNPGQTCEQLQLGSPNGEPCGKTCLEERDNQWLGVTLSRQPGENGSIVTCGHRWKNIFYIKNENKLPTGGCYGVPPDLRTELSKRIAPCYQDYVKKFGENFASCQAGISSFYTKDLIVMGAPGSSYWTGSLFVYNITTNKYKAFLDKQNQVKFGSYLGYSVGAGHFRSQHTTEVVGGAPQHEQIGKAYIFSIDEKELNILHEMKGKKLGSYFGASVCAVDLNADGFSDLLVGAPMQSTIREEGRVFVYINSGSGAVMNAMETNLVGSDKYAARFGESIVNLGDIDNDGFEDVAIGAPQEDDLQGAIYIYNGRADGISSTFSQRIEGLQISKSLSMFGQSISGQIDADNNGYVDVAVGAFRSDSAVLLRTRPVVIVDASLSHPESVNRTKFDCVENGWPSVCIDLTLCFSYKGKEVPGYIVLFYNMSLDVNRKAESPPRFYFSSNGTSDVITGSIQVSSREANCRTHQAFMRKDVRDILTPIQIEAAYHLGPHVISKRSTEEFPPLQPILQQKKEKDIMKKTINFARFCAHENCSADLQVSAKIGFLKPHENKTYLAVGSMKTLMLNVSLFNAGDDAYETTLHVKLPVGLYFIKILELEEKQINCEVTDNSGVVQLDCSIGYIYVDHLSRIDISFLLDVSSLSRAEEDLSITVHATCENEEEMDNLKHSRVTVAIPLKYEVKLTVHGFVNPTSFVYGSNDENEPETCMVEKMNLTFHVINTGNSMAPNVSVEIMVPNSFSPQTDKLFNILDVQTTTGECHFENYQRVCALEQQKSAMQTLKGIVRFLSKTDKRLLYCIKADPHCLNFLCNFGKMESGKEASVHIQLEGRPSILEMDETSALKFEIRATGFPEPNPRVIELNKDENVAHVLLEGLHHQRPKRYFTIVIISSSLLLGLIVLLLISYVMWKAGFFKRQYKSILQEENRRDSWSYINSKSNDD

With `COc1cc2c(cc1OC)C(C)=NC1(CCCCC1)C2`, in assay [1], the percent of DMSO control GFP is 99.2% (inactive). Besides, the figures for the GFP response vs DMSO in [2] and in [4] were 98.6% (inactive) and 106% (inactive), respectively. In [3], the percent response of DMSO control is 95.1% (inactive). For the same molecule, in [5], the GFP response, % of DMSO was 107% (inactive). This molecule returned a double positive events in assay [6] of 62.8%. In addition, the vesicle binding response in assay [6] was 215% (inactive). Moreover, the values for the inhibition in assay [7], in assay [11] and in assay [15] were -29.2% (inactive), 20.9% (inactive) and -52% (inactive), respectively. For the same molecule, the superoxide response (% of plate) in assay [8] is 100% (inactive). In addition, the aptamer binding inhibition in [9] is 6% (inactive). Moreover, the response was -21.7% (inactive) in assay [10] and 8.37% (inactive) in assay [12]. Further, the binding (% of control) in [13] is 131% (inactive). Also, the efflux inhibition (fraction of control) in assay [14] was -0.04 (inactive). In addition, the differentiation response in [16] was -14.8% (inactive).
`C#C[C@]1(O)CC[C@H]2[C@@H]3CCc4cc(OC)ccc4[C@H]3CC[C@@]21C`: in assay [1], the percent of DMSO control GFP is 103% (inactive). Further, the GFP response vs DMSO is 104% (inactive) in assay [2] and 126% (inactive) in [4]. The percent response of DMSO control in assay [3] is 102% (inactive). The GFP response, % of DMSO in [5] is 115% (inactive). In addition, the double positive events in [6] is 63.7%. Also, the vesicle binding response in [6] is 229% (inactive). Also, the figures for the inhibition in [7], in assay [11] and in assay [15] were 3.14% (inactive), 31.4% (inactive) and 5% (inactive), respectively. Also, the superoxide response (% of plate) in assay [8] was 115% (inactive). Also, the aptamer binding inhibition in assay [9] was -1% (inactive). The response is -13.2% (inactive) in assay [10] and 0.87% (inactive) in assay [12]. Besides, the binding (% of control) in [13] was 108% (inactive). The efflux inhibition (fraction of control) in [14] is -0.04 (inactive). In addition, the differentiation response in [16] is -2.03% (inactive).
Consider `C=CCn1c(N2CCCCCC2)nc2c1c(=O)n(C)c(=O)n2C`, for which the percent of DMSO control GFP in assay [1] is 97.6% (inactive). Also, the GFP response vs DMSO in assay [2] is 97.6% (inactive); in assay [4], 104% (inactive). In addition, in assay [3], the percent response of DMSO control was 95.7% (inactive). For the same molecule, the GFP response, % of DMSO in assay [5] is 114% (inactive). In addition, the double positive events in assay [6] was 63.5%. For the same molecule, in [6], the vesicle binding response is 220% (inactive). Further, the inhibition was 7.4% (inactive) in [7], -11.7% (inactive) in [11] and 7% (inactive) in assay [15]. For the same molecule, the superoxide response (% of plate) in assay [8] was 112% (inactive). Further, in [9], the aptamer binding inhibition is 3% (inactive). Besides, the response in [10] was -47.3% (inactive); in assay [12], 0.52% (inactive). Besides, in assay [13], the binding (% of control) was 95.9% (inactive). The efflux inhibition (fraction of control) in assay [14] is 0.17 (inactive). In assay [16], the differentiation response is -11.9% (inactive).
Take `O=c1nc2sc3ccccc3n2c(=O)n1-c1ccc(Cl)cc1`: the percent of DMSO control GFP in assay [1] is 105% (inactive). The GFP response vs DMSO in assay [2] is 97.2% (inactive); in assay [4], 96.6% (inactive). Also, the percent response of DMSO control in assay [3] is 108% (inactive). For the same molecule, the GFP response, % of DMSO in assay [5] was 99.7% (inactive). The molecule further had a double positive events in [6] of 64.1%. In addition, in [6], the vesicle binding response was 232% (inactive). The inhibition was -12.9% (inactive) in [7], -5.72% (inactive) in assay [11] and 11% (inactive) in [15]. Besides, the superoxide response (% of plate) in assay [8] was 110% (inactive). In addition, the aptamer binding inhibition in assay [9] is -3% (inactive). Besides, the response in assay [10] was -10.3% (inactive); in assay [12], 1.03% (inactive). In addition, the binding (% of control) in assay [13] is 96.4% (inactive). Moreover, the efflux inhibition (fraction of control) in assay [14] was -0.14 (inactive). For the same molecule, the differentiation response in assay [16] is 3.18% (inactive).
